Reference: ChEMBL document CHEMBL1157539, “Thousands of chemical starting points for antimalarial lead identification” (Nature, 2010)

Tests used:
Assay type in all cases: functional
Plasmodium falciparum [1] = experiment: GSK_TCMDC: Inhibition of Plasmodium falciparum 3D7 in whole red blood cells, using parasite LDH activity as an index of growth. Test compounds present at 2uM
Plasmodium falciparum [2] = experiment: GSK_TCMDC: Inhibition of Plasmodium falciparum Dd2 in whole red blood cells, using parasite LDH activity as an index of growth. Test compounds present at 2uM
HepG2 = experiment: GSK_TCMDC: Percent inhibition of human HepG2 cell line. Test compounds present at 10uM.

Structure (SMILES)	Inhibition (Plasmodium falciparum [1]) [%]	Inhibition (Plasmodium falciparum [2]) [%]	Inhibition (HepG2) [%]
NC(=O)c1ccc(C(=O)Nc2cccc(-c3ccc(-c4nc5cc(C(F)(F)F)ccc5[nH]4)cc3)c2)cc1	100	31	35
Cc1nc2nc(N)nc(N)c2c(C)c1Cc1cccs1.Cl	95	2	66
CCCCCCNC(=O)C1Cc2c([nH]c3ccccc23)C2(CCN(CCc3ccccc3)CC2)N1 (stereo not drawn)	96	34	41
CC(CN1CCN(C)CC1)C(=O)Nc1ccc(-c2ccc(-c3nc4cc(C(F)(F)F)ccc4[nH]3)cc2)cc1 (stereo not drawn)	100	100	19
CC(CCCC(=O)Nc1ccc(CC(C)NCCc2cccc(Cl)c2)cc1)NCCc1cccc(Cl)c1 (stereo not drawn)	100	14	98
C=CCCCNCC(NCCCNc1cc(=O)c2ccccc2[nH]1)c1cc(Br)cc(Br)c1 (stereo not drawn)	94	19	0
Fc1cccc(-c2ccc3c(c2)CC(NCc2c[nH]c4cnccc24)C3)c1 (stereo not drawn)	100	68	24
COc1ccc(C=NN=c2cc(C)[nH]c3ccccc23)c2ccccc12	99	69	26
C[C@@H]([C@@H](CCCc1ccc(Cl)cc1)C(=O)N[C@H](C(=O)Nc1cccnc1)C(C)(C)C)N(O)C=O	100	99	7
CCOC(=O)C(=CNc1ccc(Cc2cnc(N)nc2N)cc1CC)C(=O)OCC	87	7	47
CCCc1nc2c(N3CCCN(C(=O)NC4CCCCC4)CC3)cccc2n1Cc1ccccn1	89	10	10
CCN(CC)CCN(Cc1ccc(-c2ccc(C(F)(F)F)cc2)cc1)C(=O)Cn1c(CCc2cccc(F)c2F)nc(=O)c2ccc(C)cc21.O=C(O)C(O)C(O)C(=O)O	99	58	39
CCOc1ccc(-c2nc(NC(=O)CS(=O)(=O)c3ccccc3)sc2C)cc1	100	59	6
Cc1nc(-c2cccc(C(=O)NC3CCC(CCN4CCc5ccc(-c6cccnc6)cc5CC4)CC3)c2)no1.Cl (stereo not drawn)	98	4	17
CC(=O)N/N=C/[C@H](CCc1ccccc1)NC(=O)[C@H](CC(C)C)NC(=O)c1ccc(OCCN2CCOCC2)cc1	96	87	4
CC(C)CC(=O)NC1CCN(Cc2c(-c3cccs3)nc3ccccc3c2C(=O)N[C@@H](C)C2CCCCC2)CC1	96	97	0
COc1cc(C)ccc1S(=O)(=O)N1CCCCC(c2ccc(C(F)(F)F)cc2)=N1	92	89	16
Cc1cc(O)c(CN(C)Cc2ccc3c(c2)OCCO3)cc1C(C)C	98	47	10
Cl.Oc1ccc2c(CNCCc3ccccc3)c(O)ccc2c1CNCCc1ccccc1	99	100	24
CN1CCCN(c2ccnc3cc4c(cc23)N(C(=O)c2ccccc2Cl)CC4)CC1.Cl	88	30	4
COc1ccccc1N1CCN(C(C(=O)NCc2ccc3c(c2)OCO3)c2ccc(C)cc2)CC1 (stereo not drawn)	85	81	1

Structure (SMILES)	Inhibition (Plasmodium falciparum [1]) [%]	Inhibition (Plasmodium falciparum [2]) [%]	Inhibition (HepG2) [%]
CCCCCCCc1c2c(C)c(C(=O)OCC)nc-2cc2n1CC(C)=C2C.Cl	89	10	11
Cc1cc(NC(=O)c2cccs2)ccc1OC1CCN(Cc2ccc(C#N)cc2)C1.O=C(O)C(F)(F)F (stereo not drawn)	82	61	13
O=C(Nc1cccc(-c2csc(-c3nc4ccccc4[nH]3)c2)c1)c1cccnc1	98	45	18
CCOC(=O)c1ccc(NC(=O)Nc2cccc(-c3cccc(-c4nc5ccccc5[nH]4)c3)c2)cc1	100	99	76
O=C(Nc1cccc(CN2CCCN(Cc3ncc[nH]3)CC2)c1)c1cc2ccccc2s1.O=C(O)C(F)(F)F	99	35	22
COc1ccc2cc(-c3nc(-c4c(Cl)cccc4Cl)[nH]c3-c3ccnc(NCCCN4CCCCC4C)c3)ccc2c1.O=C(O)C(F)(F)F (stereo not drawn)	94	86	19
CNCC(C)(C)c1nc(-c2ccc(Cl)c(O)c2)c(-c2ccncc2)[nH]1.Cl	98	96	46
COc1ccc2nc(C)cc(NCc3cccc4ccccc34)c2c1.Cl	100	72	28
COc1cccc(C(=O)NC(c2ccccc2OC)c2cc(Cl)c3cccnc3c2O)c1 (stereo not drawn)	91	36	58
Cl.Oc1ccc(CCCc2cc(Oc3c(I)cc(CCc4ncc[nH]4)cc3I)ccc2O)cc1	95	7	26
O=C(Nc1ccc(F)c(F)c1)c1ccc(CN2CCCN(Cc3cccc(O)c3)CC2)cc1.O=C(O)C(F)(F)F	92	57	43
CC(C)Nc1nc(NCCc2c[nH]cn2)nc(Nc2ccc(Oc3ccccc3)cc2)n1	95	9	0
Cc1cc(N[C@@H](CC(C)C)C(=O)NCCOc2ccccc2)nc(NCCc2ccccc2)n1.O=C(O)C(F)(F)F	94	29	13
Cc1cccc(-c2nc(Nc3ccncc3)c3ccc([N+](=O)[O-])cc3n2)n1	87	13	0
O=C(/C=C/c1ccc(Cl)c(Cl)c1)NCCCCCN1CCC(NC(=O)Nc2ccc(Cl)cc2Cl)CC1	91	33	96
Cc1ccnc(NC(=O)c2cc(-c3cccc([N+](=O)[O-])c3)nc3onc(C)c23)c1	91	44	5
COc1cc2nc(NCCc3ccccc3)nc(N(C)Cc3ccccc3)c2cc1OC	96	58	31
CCC(CC)CN1C(=O)C(C)(c2ccccc2)N=C1N.O=C(O)C(F)(F)F (stereo not drawn)	84	11	1
CCc1cn2c3c(cc(C(=O)N[C@@H](Cc4cc(F)cc(F)c4)[C@H](O)CNC4CC4)cc13)N(C)S(=O)(=O)CC2.O=CO	100	99	3
N=C(N)c1ccc(C=Cc2ccc(C(=N)N)cc2O)cc1.O=S(=O)(O)CCO	92	80	10
O=C(Cn1c(SCc2cccc(F)c2F)cc(=O)c2ccccc21)N(Cc1ccc(-c2ccc(C(F)(F)F)cc2)cc1)C1CCN(CCO)CC1	89	81	50

Structure (SMILES)	Inhibition (Plasmodium falciparum [1]) [%]	Inhibition (Plasmodium falciparum [2]) [%]	Inhibition (HepG2) [%]
COc1c(OC)c(OC)c2ccccc2c1CNCCCCCCNCc1c(OC)c(OC)c(OC)c2ccccc12.Cl	100	71	99
O=C(Nc1cccnc1)c1cn(-c2ccccc2)nc1-c1cccs1	99	61	3
O=C(/C=C/c1ccc(Cl)c(Cl)c1)NCCCCCCN1CCN(C(=O)Nc2cccc(Cl)c2)CC1	85	2	33
Cl.NOCCCCOc1ccc(Br)cc1	99	0	0
OC(CNC1CCCCC1)Cn1c2ccc(I)cc2c2cc(I)ccc21 (stereo not drawn)	100	93	10
COc1ccc(N2CCN(CCCNC(=O)c3ccc(NC(=O)c4cc(Cl)cc(Cl)c4)cc3)CC2)c(OC)c1	100	79	21
CCc1cc(-c2onc(C)c2-c2cc3ccccc3o2)c(O)cc1OC	95	33	48
CCOc1c(OC)ccc2c1CCN(CCN1CCC(NC(=O)c3ccc(-c4cccc(C(F)(F)F)c4C(F)(F)F)cc3)CC1)C2	100	57	30
N#Cc1ccc(N2CCN(Cc3cccc(-c4cccc(-c5nc6cc(C(F)(F)F)ccc6[nH]5)c4)c3)CC2)nc1.O=C(O)C(F)(F)F	99	50	15
CC1CCCN(c2ccc(NC(=O)c3cccs3)cc2[N+](=O)[O-])C1 (stereo not drawn)	96	96	14
Cc1n[nH]c2ccc(-c3cc(OC[C@@H](N)Cc4ccccc4)cnc3-c3ccc(OCc4cccc(F)c4)cc3)cc12.O=C(O)C(F)(F)F	98	59	97
CC(=O)Nc1ccc(C(=O)NC2CCN(c3ccnc4cc(Cl)ccc34)C2)cc1.O=C(O)C(F)(F)F (stereo not drawn)	100	100	1
CN1CCC(C(=O)N(Cc2ccc(-c3ccc(CNCCc4ccc(S(C)(=O)=O)cc4)cn3)cc2)C2CCN(Cc3ccccc3)CC2)CC1.O=C(O)C(F)(F)F	100	95	11
CCCN1CCC2(CC1)NC(C(=O)NCCC(C)C)Cc1c2[nH]c2cc(Cl)ccc12 (stereo not drawn)	86	0	13
Cc1cc(CN2C(=O)C(c3ccccc3)(c3ccccc3)N=C2N)c(C(F)(F)F)o1	97	84	11
CC1CN(CCCn2c3ccccc3c3ccc(C(=O)CCCN(C)C)cc32)CC(C)N1.Cl (stereo not drawn)	100	6	26
CCCN(C(=O)c1ccccc1C)c1nnc(-c2cccc(C)c2)s1	91	67	8
CCc1c(C)nc2nc(Cc3cccc(F)c3)nn2c1N1CCN(c2ccccn2)CC1	100	98	0
CCN(CCCN1CCCCC1)c1cc(C)nc(Nc2ccc(Cl)c(C(F)(F)F)c2)n1.O=C(O)C(F)(F)F	96	55	43
